These results are taken from PubChem BioAssay (EPA / NIEHS).

Experiment [1] can be described thus: ATG_E_Box_CIS: Attagene CIS-FACTORIAL HepG2 Assay for human Enhancer Box (E-box) (AID 2282936). The note with it: HepG2 E-box cis-reporter transcription, actives raise or lower the signal. An outline of the steps: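 In this cell-based setup, HepG2 cells bearing transfected promoter-driven reporter units were exposed to chemicals for 24 h; reporter transcripts were amplified, 6-FAM-labelled, cut with HpaI and sized by capillary electrophoresis.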

The nature of experiment [2]: ATG_M_61_CIS: Attagene CIS-FACTORIAL HepG2 Assay for M61 Transcription Factor (Internal Marker) (AID 2282937). As to conditions: HepG2 Attagene CIS-FACTORIAL M61 internal marker reporter; actives raise or lower the signal. A digest of the protocol: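 Readout: fluorescent reporter mRNA fragments resolved by capillary electrophoresis after RT-PCR. Transiently transfected human HepG2 cells carried MRTU constructs reporting endogenous TF activity; 24 h chemical exposure; gain or loss of signal fitted relative to DMSO.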

The nature of experiment [3]: ATG_EGR_CIS: Attagene CIS-FACTORIAL HepG2 Assay for human Early Growth Response 1 (EGR1) (AID 2282938). The note with it: HepG2 Attagene CIS-FACTORIAL EGR reporter mRNA; actives raise or lower the signal. A digest of the protocol: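 Read-out: fluorescent reporter-mRNA fragments resolved by capillary electrophoresis after RT-PCR, 24 h post-dose in transiently transfected HepG2. Endogenous transcription-factor activity reported via cis-element-regulated reporter units; gain or loss fitted relative to DMSO.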

A short description of experiment [4]: ATG_M_19_CIS: Attagene CIS-FACTORIAL HepG2 Assay for M19 Transcription Factor (Internal Marker) (AID 2282939). The note with it: HepG2 Attagene CIS-FACTORIAL M19 internal marker reporter; actives raise or lower the signal. An outline of the steps: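 Readout: fluorescent reporter-transcript fragments by capillary electrophoresis after RT-PCR. Human HepG2 liver cells carried transfected MRTU constructs reporting endogenous transcription-factor activity; exposure 24 h. Gain or loss of signal fitted relative to DMSO.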

Experiment [5] can be described thus: ATG_Ets_CIS: Attagene CIS-FACTORIAL HepG2 Assay for human Erythroblast Transformation Specific (ETS) (AID 2282941). As to conditions: HepG2 ETS cis-reporter transcription; AC50: actives raise or lower the signal unless noted; outcome: actives raise or lower the signal unless noted. A digest of the protocol:
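Multiplexed reporter transcript profiling: HepG2, 24 h treatment, total RNA to cDNA, PCR, 6-FAM labelling, HpaI cut, capillary electrophoresis. Gain- or loss-of-signal fitted against DMSO.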

Experiment [6] in a line: ATG_FoxO_CIS: Attagene CIS-FACTORIAL HepG2 Assay for human Forkhead box O (FoxO) (AID 2282943). As to conditions: HepG2 Attagene cis-reporter, FoxO element, mRNA; actives raise or lower the signal. A digest of the protocol: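 Transfected HepG2 reporter cells exposed to test chemical for 24 h; reporter RNA measured by reverse transcription, PCR and fluorescent capillary electrophoresis; curves fitted for increases and decreases against DMSO.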

A short description of experiment [7]: ATG_GATA_CIS: Attagene CIS-FACTORIAL HepG2 Assay for human GATA Binding Protein (AID 2282944). As to conditions: HepG2 GATA cis-element reporter, Attagene multiplex mRNA; actives raise or lower the signal. A digest of the protocol:
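Read-out: fluorescent reporter mRNA fragments resolved by capillary electrophoresis after RT-PCR. Human liver HepG2 cells carried transiently transfected cis-regulated reporter constructs; chemicals incubated 24 h; gain or loss of signal fitted relative to DMSO.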

The nature of experiment [8]: ATG_GLI_CIS: Attagene CIS-FACTORIAL HepG2 Assay for human Zinc Finger Protein GLI1 (AID 2282945). The note with it: HepG2, Attagene cis-factorial reporter mRNA, GLI element; actives raise or lower the signal. A digest of the protocol:
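Transiently transfected HepG2 cells report endogenous transcription factor activity via cis-element-driven reporter units. After 24 h compound exposure, reporter mRNA was measured by RT-PCR with capillary electrophoresis; bidirectional fitting against DMSO baseline.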

Experiment [9] has as its target Bile acid receptor (Homo sapiens) (UniProt Q96RI1). The experiment is described as follows: ATG_IR1_CIS: Attagene CIS-FACTORIAL HepG2 Assay for human Nuclear Receptor Subfamily 1 Group H Member 4 (NR1H4), IR1 submotif (AID 2282946). As to conditions: IR1 reporter transcription, actives raise or lower the signal. An outline of the steps: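 Fluorescence of capillary-separated, HpaI-digested RT-PCR reporter products gave IR1-element mRNA induction in HepG2 cells 24 h after dosing. Endogenous transcription factors drove the cis-regulated reporters; activity was fitted bidirectionally against DMSO.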

Experiment [10] can be described thus: ATG_GRE_CIS: Attagene CIS-FACTORIAL HepG2 Assay for human Glucocorticoid Response Elements (GRE) (AID 2282947). The note with it: HepG2 GRE cis-reporter, Attagene multiplex mRNA; AC50: actives raise or lower the signal unless noted; outcome: actives raise or lower the signal unless noted. A digest of the protocol: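 Fluorescence intensity of reporter-specific cDNA fragments, separated by capillary electrophoresis, provides the signal. Constructs carry cis-regulating promoters in transiently transfected HepG2 liver cells; 24 h incubation; fitting is bidirectional against DMSO.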

Experiment [11] in a line: ATG_ISRE_CIS: Attagene CIS-FACTORIAL HepG2 Assay for human Interferon Regulatory Factor 1 (IRF1) binding to an Interferon-Stimulated Response Element (ISRE) (AID 2282948). As to conditions: HepG2 ISRE cis-reporter (Attagene), mRNA transcription readout; actives raise or lower the signal. An outline of the steps:
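Signal reflects induction or loss of ISRE-linked reporter mRNA in transiently transfected HepG2 cells after a 24 h treatment, detected by fluorescent RT-PCR fragments on capillary electrophoresis and normalised to DMSO.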

Experiment [12] can be described thus: ATG_M_32_CIS: Attagene CIS-FACTORIAL HepG2 Assay for M32 Transcription Factor (Internal Marker) (AID 2282949).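 Further: background control marker of the multiplexed CIS panel rather than a real target.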 The note with it: HepG2 Attagene cis-factorial M32 reporter, mRNA; actives raise or lower the signal. An outline of the steps:
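HepG2 transfectants (cis-regulated reporter transcription units) dosed 24 h. Reporter mRNA by RT-PCR plus CE, analysed as gain or loss relative to DMSO.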

The nature of experiment [13]: ATG_M_06_CIS: Attagene CIS-FACTORIAL HepG2 Assay for M06 Transcription Factor (Internal Marker) (AID 2282950). As to conditions: HepG2 Attagene CIS-FACTORIAL M06 internal marker reporter; actives raise or lower the signal. An outline of the steps: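 Terse: HepG2, transient MRTU transfection (FuGene 6), 24 h dosing; total RNA, oligo(dT) RT, PCR, FAM label, HpaI cut, capillary electrophoresis; bidirectional fit vs DMSO baseline; background-control endpoint.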

Experiment [14] addresses Hypoxia-inducible factor 1-alpha (Homo sapiens) (UniProt Q16665). The experiment can be described thus: ATG_HIF1a_CIS: Attagene CIS-FACTORIAL HepG2 Assay for human Hypoxia Inducible Factor 1 (HIF1A) (AID 2282951). The note with it: HepG2 Attagene cis-factorial HIF1a reporter transcription; actives raise or lower the signal. An outline of the steps: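 RT-PCR/capillary electrophoresis fluorescence readout of reporter transcripts from endogenous-TF-driven cis elements in transfected HepG2 cells, 24 h exposure; activity fitted in both directions against DMSO controls.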

The target in experiment [15] is Hepatocyte nuclear factor 6 (Homo sapiens) (UniProt Q9UBC0). The experiment can be described thus: ATG_HNF6_CIS: Attagene CIS-FACTORIAL HepG2 Assay for human Hepatocyte Nuclear Factor 6 (HNF6) (AID 2282952). As to conditions: HepG2 Attagene cis-factorial HNF6 reporter transcription; actives raise or lower the signal. A digest of the protocol: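 Twenty-four-hour chemical treatment of reporter-transfected HepG2 cells precedes RNA isolation, DNase-treated reverse transcription and PCR of reporter sequences. Labelled fragments are sized by capillary electrophoresis and fitted bidirectionally versus DMSO.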
Hepatocyte nuclear factor 6 (Homo sapiens), sequence (Q9UBC0 whole entry, looked up, the tested form may be a part): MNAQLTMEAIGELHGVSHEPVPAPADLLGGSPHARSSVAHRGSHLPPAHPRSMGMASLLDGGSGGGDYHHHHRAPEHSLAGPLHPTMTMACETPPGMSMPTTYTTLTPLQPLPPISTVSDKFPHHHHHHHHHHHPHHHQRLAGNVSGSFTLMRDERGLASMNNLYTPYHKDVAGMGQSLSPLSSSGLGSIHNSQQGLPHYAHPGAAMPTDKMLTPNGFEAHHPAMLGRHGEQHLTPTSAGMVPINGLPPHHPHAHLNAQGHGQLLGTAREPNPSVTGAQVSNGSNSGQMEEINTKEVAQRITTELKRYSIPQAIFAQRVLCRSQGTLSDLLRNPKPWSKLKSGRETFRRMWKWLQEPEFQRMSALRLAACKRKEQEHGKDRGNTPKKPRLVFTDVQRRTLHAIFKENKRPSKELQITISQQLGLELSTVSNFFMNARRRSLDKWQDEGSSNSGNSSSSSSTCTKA

Experiment [16] concerns the target Heat shock factor protein 1 (Homo sapiens) (UniProt Q00613). The experiment is described as follows: ATG_HSE_CIS: Attagene CIS-FACTORIAL HepG2 Assay for human Heat Shock Transcription Factor 1 (HSE) (AID 2282953). The note with it: HepG2 HSE cis-reporter, Attagene RNA transcription; actives raise or lower the signal. An outline of the steps:
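Read-out: fluorescence of reporter-specific RT-PCR fragments separated by capillary electrophoresis. HepG2 carrying transfected cis-element reporter units; 24 h dosing; activity fitted in both directions relative to DMSO baseline.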

Experiment [17] is described as follows: ATG_PBREM_CIS: Attagene CIS-FACTORIAL HepG2 Assay for human Phenobarbital-responsive Enhancer Module (PBREM) (AID 2282955). The note with it: HepG2 PBREM cis-reporter, Attagene multiplexed transcription; actives raise or lower the signal. A digest of the protocol:
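Reporter mRNA read by RT-PCR, 6-FAM primer extension, HpaI digestion and capillary electrophoresis. Transfected HepG2 cells, 24 h compound exposure. Gain or loss of signal fitted bidirectionally relative to DMSO baseline.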

In experiment [18] the target is Hepatocyte nuclear factor 3-beta (Homo sapiens) (UniProt Q9Y261). The experiment can be described thus: ATG_FoxA2_CIS: Attagene CIS-FACTORIAL HepG2 Assay for human Forkhead box A2 (FOXA2) (AID 2282942). As to conditions: HepG2 cis-reporter transcription factor activity, 24 h; actives raise or lower the signal. A digest of the protocol: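 Readout: fluorescent reporter transcripts resolved by capillary electrophoresis after RT-PCR. Transiently transfected HepG2, 24 h compound exposure, endogenous TF activity at cis promoter elements. Gain or loss of signal fitted relative to DMSO.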
Hepatocyte nuclear factor 3-beta (Homo sapiens), sequence (Q9Y261 whole entry, looked up): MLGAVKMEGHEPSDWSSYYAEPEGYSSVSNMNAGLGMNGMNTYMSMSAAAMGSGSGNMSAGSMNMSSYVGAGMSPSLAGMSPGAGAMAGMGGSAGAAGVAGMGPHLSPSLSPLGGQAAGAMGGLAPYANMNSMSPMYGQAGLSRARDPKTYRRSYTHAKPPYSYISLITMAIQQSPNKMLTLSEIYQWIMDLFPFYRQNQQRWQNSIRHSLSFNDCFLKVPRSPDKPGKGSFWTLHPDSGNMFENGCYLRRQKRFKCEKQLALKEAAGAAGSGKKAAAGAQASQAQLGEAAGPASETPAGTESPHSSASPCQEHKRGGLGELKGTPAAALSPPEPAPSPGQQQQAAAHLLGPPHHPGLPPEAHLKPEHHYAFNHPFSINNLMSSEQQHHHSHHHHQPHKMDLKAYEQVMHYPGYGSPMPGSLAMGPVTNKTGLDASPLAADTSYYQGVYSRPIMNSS

Experiment [19] in a line: ATG_MRE_CIS: Attagene CIS-FACTORIAL HepG2 Assay for human Metal Responsive Element (MRE) (AID 2282954). The note with it: HepG2 MRE cis-reporter transcription, Attagene multiplex; actives raise or lower the signal. A digest of the protocol:
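Measured here is mRNA induction from an MRE cis-element reporter in HepG2 after 24 h, quantified by fluorescence of labelled RT-PCR products on capillary electrophoresis; gain- and loss-of-signal fits use DMSO as baseline.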

A structure can be active in one record and inactive in another. Activity calls are given as the source filed them. How the source made its calls: active means hit-call score of the fitted dose curve at least 0.9, where 1 is the maximum; inactive means score below 0.9.

Hypoxia-inducible factor 1-alpha (Homo sapiens), sequence (Q16665 whole entry, looked up): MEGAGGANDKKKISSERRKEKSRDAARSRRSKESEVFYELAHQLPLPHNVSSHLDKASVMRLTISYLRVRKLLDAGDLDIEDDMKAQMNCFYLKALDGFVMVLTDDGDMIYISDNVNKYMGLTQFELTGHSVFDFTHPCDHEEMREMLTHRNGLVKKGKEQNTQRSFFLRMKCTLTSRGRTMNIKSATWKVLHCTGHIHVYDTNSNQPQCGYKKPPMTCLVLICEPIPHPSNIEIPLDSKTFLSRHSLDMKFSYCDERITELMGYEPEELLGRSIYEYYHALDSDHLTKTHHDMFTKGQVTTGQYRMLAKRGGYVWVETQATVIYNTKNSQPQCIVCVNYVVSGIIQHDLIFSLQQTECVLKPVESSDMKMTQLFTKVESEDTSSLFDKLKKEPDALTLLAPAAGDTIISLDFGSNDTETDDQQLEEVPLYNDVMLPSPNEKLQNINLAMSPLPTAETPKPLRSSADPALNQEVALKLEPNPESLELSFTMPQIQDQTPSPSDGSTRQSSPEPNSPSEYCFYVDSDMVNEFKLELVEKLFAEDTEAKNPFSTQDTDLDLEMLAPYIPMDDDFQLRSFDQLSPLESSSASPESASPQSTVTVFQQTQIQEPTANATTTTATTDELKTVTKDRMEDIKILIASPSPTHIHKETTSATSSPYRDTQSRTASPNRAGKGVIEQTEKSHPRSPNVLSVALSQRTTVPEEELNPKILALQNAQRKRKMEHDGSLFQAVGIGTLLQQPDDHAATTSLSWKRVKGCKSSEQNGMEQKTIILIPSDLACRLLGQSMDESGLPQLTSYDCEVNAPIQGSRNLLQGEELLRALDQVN
Bile acid receptor (Homo sapiens), sequence (Q96RI1 whole entry, looked up): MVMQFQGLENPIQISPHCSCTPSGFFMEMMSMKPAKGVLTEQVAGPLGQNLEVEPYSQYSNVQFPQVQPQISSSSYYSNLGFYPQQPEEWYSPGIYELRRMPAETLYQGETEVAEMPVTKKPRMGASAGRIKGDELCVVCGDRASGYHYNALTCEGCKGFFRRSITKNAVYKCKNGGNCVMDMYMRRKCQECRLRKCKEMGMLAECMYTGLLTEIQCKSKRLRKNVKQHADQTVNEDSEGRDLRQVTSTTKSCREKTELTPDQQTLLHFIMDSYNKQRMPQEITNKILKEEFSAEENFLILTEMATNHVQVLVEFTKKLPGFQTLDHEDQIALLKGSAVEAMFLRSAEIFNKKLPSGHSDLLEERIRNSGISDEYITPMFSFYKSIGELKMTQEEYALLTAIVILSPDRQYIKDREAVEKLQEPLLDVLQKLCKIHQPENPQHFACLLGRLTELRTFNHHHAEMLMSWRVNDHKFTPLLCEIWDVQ
Heat shock factor protein 1 (Homo sapiens), sequence (Q00613 whole entry, looked up, the tested form may be a part): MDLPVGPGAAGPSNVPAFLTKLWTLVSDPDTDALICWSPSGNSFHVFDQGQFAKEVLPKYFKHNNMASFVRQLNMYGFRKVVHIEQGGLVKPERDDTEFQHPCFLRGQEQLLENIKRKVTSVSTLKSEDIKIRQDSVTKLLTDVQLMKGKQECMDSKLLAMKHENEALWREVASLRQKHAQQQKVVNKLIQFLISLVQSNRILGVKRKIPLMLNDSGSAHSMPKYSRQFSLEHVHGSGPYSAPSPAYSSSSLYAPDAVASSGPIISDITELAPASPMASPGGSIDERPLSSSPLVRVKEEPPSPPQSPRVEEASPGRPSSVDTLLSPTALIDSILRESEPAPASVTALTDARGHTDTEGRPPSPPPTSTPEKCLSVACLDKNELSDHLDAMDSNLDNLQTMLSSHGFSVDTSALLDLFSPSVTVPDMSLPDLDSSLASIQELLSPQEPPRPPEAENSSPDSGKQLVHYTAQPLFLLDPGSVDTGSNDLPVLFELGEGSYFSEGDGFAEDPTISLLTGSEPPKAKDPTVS

On to `c1cc[nH]c1`, for which the result in experiment [1], in experiment [2], in [3], in [4], in [5] and in experiment [6] was inactive. For the same molecule, the call in experiment [7], in experiment [8], in experiment [9], in experiment [10], in experiment [11] and in experiment [12] was inactive. The result in experiment [13], in experiment [14], in [15], in experiment [16] and in experiment [17] was inactive.

Turning to `O=C(c1ccccc1)c1ccccc1`, the result in [1], in [2], in [3], in experiment [4], in experiment [5] and in [18] was inactive. The molecule was called inactive in experiment [6], in experiment [7], in experiment [10], in experiment [11], in experiment [12] and in experiment [13]. In addition, the molecule was classed as inactive in experiment [14], in experiment [16] and in [19].

As to `Cc1cc(=O)oc2cc(O)ccc12`, the result in experiment [1], in experiment [2], in experiment [3], in [4], in [5] and in [6] was inactive. In addition, the result in experiment [7], in experiment [8], in [11], in [12], in [13] and in experiment [15] was inactive. Also, the call in [16] and in experiment [17] was inactive. For the same molecule, the AC50 in experiment [17] is 42.3 µM (active).

With `CC(C)[C@@H]1CC[C@@H](C)C[C@H]1O`, the result in experiment [1], in experiment [2], in [3], in [4], in [5] and in experiment [18] was inactive. Besides, the outcome in experiment [6], in [7], in experiment [8], in experiment [9], in [11] and in experiment [12] was inactive. The call in experiment [13], in experiment [14], in experiment [15], in experiment [19] and in [17] was inactive.

For `CCCCCCCCCCCC(=O)O`, the outcome in experiment [1], in experiment [2], in [3], in experiment [4], in experiment [5] and in experiment [18] was inactive. In addition, the result in [6], in [7], in [8], in experiment [12], in [13] and in [14] was inactive. Also, the call in [15] and in [16] was inactive.

Take `CCCCCCCCCCCC`: the outcome in [1], in experiment [2], in [3], in [4], in experiment [5] and in experiment [18] was inactive. In addition, the outcome in experiment [6], in [7], in experiment [8], in [10], in experiment [11] and in [12] was inactive. For the same molecule, the outcome in [13], in experiment [14], in experiment [15] and in [16] was inactive.

For `CCCCCCCCCCCCCCC`, the result in experiment [1], in experiment [2], in experiment [3], in experiment [4], in experiment [5] and in [18] was inactive. In addition, the molecule was classed as inactive in experiment [6], in experiment [7], in experiment [8], in experiment [10], in experiment [11] and in [12]. The outcome in experiment [13], in experiment [14], in experiment [15], in experiment [16] and in experiment [17] was inactive.

For the molecule `CCC(C)c1ccccc1O` (configuration not stated), the result in experiment [1], in experiment [2], in [3], in experiment [4], in experiment [5] and in experiment [18] was inactive. Further, the call in experiment [6], in [7], in experiment [10], in experiment [12], in experiment [13] and in experiment [14] was inactive. Further, the call in experiment [15], in [16], in experiment [19] and in [17] was inactive.
